Bioassay records (PubChem BioAssay)
Shown are actives, neighbours in structure and some others; about 4.6% of the full set was active somewhere.
sEH inhibitor – soluble epoxide hydrolase inhibitors, primary screen, biochemical, human sEH; Bifunctional epoxide hydrolase 2 (Homo sapiens), P34913; inhibition, % at 2 µM; hit rate 0.34% among 91,000; recombinant human sEH enzymatic activity assay; in the data active means inhibition above about 80%
Target sequence (P34913 whole entry, looked up): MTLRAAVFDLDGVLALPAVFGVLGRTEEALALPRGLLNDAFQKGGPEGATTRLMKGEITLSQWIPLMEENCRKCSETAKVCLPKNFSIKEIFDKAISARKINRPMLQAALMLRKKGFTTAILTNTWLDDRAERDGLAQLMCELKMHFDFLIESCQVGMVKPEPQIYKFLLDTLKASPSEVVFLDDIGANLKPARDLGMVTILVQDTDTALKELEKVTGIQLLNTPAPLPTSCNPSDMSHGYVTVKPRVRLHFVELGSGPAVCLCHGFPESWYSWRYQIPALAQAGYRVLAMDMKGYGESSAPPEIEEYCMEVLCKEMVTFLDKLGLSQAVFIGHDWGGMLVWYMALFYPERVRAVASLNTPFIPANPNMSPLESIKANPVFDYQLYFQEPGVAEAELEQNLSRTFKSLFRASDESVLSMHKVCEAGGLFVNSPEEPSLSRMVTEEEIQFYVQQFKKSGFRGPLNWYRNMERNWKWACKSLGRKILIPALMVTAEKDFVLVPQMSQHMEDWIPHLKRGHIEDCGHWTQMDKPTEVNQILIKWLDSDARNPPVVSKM
sEH act – soluble epoxide hydrolase activators, primary screen, biochemical, human sEH. Bifunctional epoxide hydrolase 2 (Homo sapiens), P34913. purified human sEH enzymatic activity, activator screen. activation, % at 2 µM. hit rate 0.04% among 91,000. AID 717, 2007; in the data active means activation above about 37%
HUVEC tox IL1B – cytotoxicity in IL-1B stimulated HUVEC, primary screen, cytotoxicity control for IL-1B NFkB translocation project, imaging, Hoechst nuclear count, IL-1B stimulus; HUVEC cell count loss; cell count reduction, % at 2 µM; hit rate 0.41% among 94,000;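 active means cell count reduction more than 3 SD above the screen-wide mean, cut at about 70% in these data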;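 further: normalized per plate to untreated control cells as the no-loss baseline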
Cav32 inh – Cav3.2 calcium influx blockers – cell-based, Fluo-4 calcium fluorescence, FDSS, MLSMR library, primary screen; Voltage-dependent T-type calcium channel subunit alpha-1H (Homo sapiens), O95180; Cav3.2-expressing cells; stronger effect = lower value; B-score at 10 µM; hit rate 4% among 100,000; AID 449739, 2010;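 active means single-dose well whose peak fluorescence ratio is a statistical outlier from its plate by either plate-standardised score or position-corrected B-score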
NFkB transloc pot – enhancers of NFkB p65 translocation in HUVEC – imaging, IL-1B stimulus, high-content imaging, primary screen | activation, % at 2 µM | AID 819, 2007 | HUVEC IL-1B NFkB p65 nuclear translocation imaging | hit rate 0.3% among 94,000;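 active means activation above 40%, about the mean plus 3 SD, also judged a hit on visual image review; inconclusive means activation above 40% but not a hit on visual review; inactive means activation not above 40% and no visual hit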;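 further: percent activation is computed from the nuclear over cytoplasmic p65 intensity ratio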
NFkB transloc inh – inhibitors of IL-1B driven NFkB p65 nuclear import, primary screen, imaging, HUVEC, IL-1B stimulus, high-content imaging. hit rate 0.43% among 94,000. inhibition, % at 2 µM. HUVEC IL-1B NFkB p65 nuclear translocation imaging. AID 796, 2007;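 active means inhibition above about 30% together with a positive call from visual inspection of the well image, limit read from the data; inconclusive means inhibition above a set limit but visual check negative; inactive means inhibition not above a set limit, visual check negative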;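 further: nuclear over cytoplasmic p65 intensity ratio measured by imaging; 0% = IL-1B stimulated DMSO wells and 100% = unstimulated DMSO wells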
* marks the source's active call; other numbers are inactive results.

Screening CCc1ccc(-c2nc(CSCC(=O)N3CCN(c4ccccn4)CC3)c(C)o2)cc1 returned sEH inhibitor 54.5, sEH act -53.6, HUVEC tox IL1B 13.2, Cav32 inh -6.83*, NFkB transloc pot -2.6 and NFkB transloc inh 4.5.
Screening CC(C)N(Cc1nc(-c2ccccc2)no1)C(=O)C(C)(C)C returned sEH inhibitor 0.6, sEH act 4.5, HUVEC tox IL1B -9.3, Cav32 inh -1.3, NFkB transloc pot 2.6 and NFkB transloc inh -2.6.
`C=CCn1c(CSCc2ccc(C)cc2)nnc1SCC(=O)NCc1ccccc1` gave sEH inhibitor -2.0, sEH act 3.6, HUVEC tox IL1B -12.2, Cav32 inh -3.6*, NFkB transloc pot -7.0 and NFkB transloc inh 7.0.
Screening O=C(OCn1ncc(Cl)c(Cl)c1=O)c1ccccc1Cl returned sEH inhibitor -3.2, sEH act 6.1, HUVEC tox IL1B -6.4, Cav32 inh 1.5, NFkB transloc pot -90.3 and NFkB transloc inh 90.3*.
Screening COc1cc(C(=O)Nc2ccc(NC(=O)c3ccco3)nc2)cc(OC)c1OC returned sEH inhibitor -1.0, sEH act 1.4, HUVEC tox IL1B 0.5, Cav32 inh 0.569, NFkB transloc pot 4.0 and NFkB transloc inh -4.0.
For CCOC(=O)C1C(=O)CC(C)(O)C(C(=O)OCC)C1c1ccc(C)s1 (centres undefined) the results were sEH inhibitor 5.1, sEH act -2.3, HUVEC tox IL1B -85.0, Cav32 inh 0.664, NFkB transloc pot 13.6 and NFkB transloc inh -13.6.
Screening CC(C)C(C)(C#N)NC(=O)CSc1nc2scc(-c3ccco3)c2c(=O)n1-c1ccccc1 (centres undefined) returned sEH inhibitor -4.3, sEH act 3.7, HUVEC tox IL1B -22.2, Cav32 inh -5.08*, NFkB transloc pot 9.1 and NFkB transloc inh -9.1.
Cc1ccccc1NC(=O)C1(C)Cc2ccccc2C(=O)O1 (centres undefined) was read as sEH inhibitor -0.8, sEH act 0.8, HUVEC tox IL1B -8.1, Cav32 inh 0.259, NFkB transloc pot -3.0 and NFkB transloc inh 3.0.
CCC(SC1=NCCS1)C(=O)Nc1nnc(-c2ccccc2OC)s1 (centres undefined) was read as sEH inhibitor -8.7, sEH act 7.6, HUVEC tox IL1B -12.2, Cav32 inh -2.01, NFkB transloc pot -11.0 and NFkB transloc inh 11.0.
For COc1cc2c(cc1NC(=O)C(C)N1CCN(S(=O)(=O)c3ccc(C)c(C)c3)CC1)oc1ccccc12 (centres undefined) the results were sEH inhibitor 12.6, sEH act -13.3, HUVEC tox IL1B -7.7, Cav32 inh -2.76, NFkB transloc pot 0.9 and NFkB transloc inh -0.9.
For CC(NC(=O)c1ccc(Cn2cc([N+](=O)[O-])cn2)o1)c1ccccc1 (centres undefined) the results were sEH inhibitor -14.5, sEH act 14.4 and Cav32 inh 0.559.
`Cc1ccc(-n2c(Cc3cccn3C)nnc2SCC(=O)Nc2ccc3c(c2)OCO3)cc1` gave Cav32 inh -3.91*.
For O=S(=O)(NCCc1ccncc1)c1cc(Br)ccc1F the results were sEH inhibitor -1.6, sEH act -0.9, HUVEC tox IL1B 91.5*, Cav32 inh 0.364, NFkB transloc pot 7.7 and NFkB transloc inh -7.7.
O=C(NCCCN1CCOCC1)c1ccccc1-c1ccccc1 was read as sEH inhibitor -2.2, sEH act 0.4, HUVEC tox IL1B 20.5, Cav32 inh 0.572, NFkB transloc pot -2.9 and NFkB transloc inh 2.9.
`CCCCSc1nnc(CCC)n1N` gave sEH inhibitor -7.9, sEH act 9.6, HUVEC tox IL1B 14.1, Cav32 inh -0.26, NFkB transloc pot 34.9 and NFkB transloc inh -34.9.
`Cc1c(N=CN2CCOCC2)c(=O)n(C)c(=O)n1C` gave sEH inhibitor -9.3, sEH act 6.6, HUVEC tox IL1B -4.5, Cav32 inh 0.456, NFkB transloc pot 33.4 and NFkB transloc inh -33.4.
Cc1cccc(C)c1NC(=O)/C(=C/c1ccco1)c1ccccc1 was read as sEH inhibitor 0.6, sEH act -1.9, HUVEC tox IL1B 20.6, Cav32 inh -8.61*, NFkB transloc pot -20.7 and NFkB transloc inh 20.7.
